For 40 sequences, sensor-assay potency score (higher = more potent) results are on record in the OligoGym collection.
Note: reference of the scale not given here.

One assay addresses CMYA5. The assay is described as follows: pooled miR-30 sensor sort-seq; sequence = guide strand. To be noted: shRNA.
Consider TTCGATAGCTCTGACTCTCTGA, for which the sensor-assay potency score (higher = more potent) is 0.415.

The sequence TAACACTAGATTTCCTTCCTGA displayed a sensor-assay potency score (higher = more potent) of 0.81.

TATGACTTCTCTTTCTCCGTGG yielded a sensor-assay potency score (higher = more potent) of 0.895.

Another assay has as its target CNGA4. The assay is described as above. The settings on record: shRNA.
In turn, ATACCAGTCAATAACTCGCCGC displayed a sensor-assay potency score (higher = more potent) of -0.942.

TTCAGCAGGATCTCACGTCCTT: the sensor-assay potency score (higher = more potent) worked out at 0.0798.

ATGATGTACATCTCTTGGCCAA: the sensor-assay potency score (higher = more potent) is -1.02.

Sequence ACTGTAGTCAGTATCAGCGTGG came in with a sensor-assay potency score (higher = more potent) of -0.617.

Sequence TTCACCTGGTGAGTAGGTCTGG registered a sensor-assay potency score (higher = more potent) of -0.244.

TAGATGACAGAGCTCATGCTAC yielded a sensor-assay potency score (higher = more potent) of -0.751.

Turning to TCGTTGGTCATCTTCTTGTTGA, the sensor-assay potency score (higher = more potent) was -0.985.

For the sequence TCTCGGATGATGTACATCTCTT, the sensor-assay potency score (higher = more potent) was -0.967.

Sequence TGCTTGTGGATACTCGCTCAGC showed a sensor-assay potency score (higher = more potent) of -1.17.

Sequence TATAGCAGGTCACTCGTGTAGT registered a sensor-assay potency score (higher = more potent) of -0.135.

TACCAGTCAATAACTCGCCGCT registered a sensor-assay potency score (higher = more potent) of 0.117.

On to TCGGATGATGTACATCTCTTGG, for which the sensor-assay potency score (higher = more potent) was -1.02.

TTGTAGATGACAGAGCTCATGC had a sensor-assay potency score (higher = more potent) of -0.748.

TTCTGAAAGATCTGCACCCGGC gave a sensor-assay potency score (higher = more potent) of -0.677.

Turning to ATAACCGTGCTGCAAGTCGGGG, the sensor-assay potency score (higher = more potent) was -1.46.

With TACCTCGTTGGTCATCTTCTTG, the sensor-assay potency score (higher = more potent) was -0.968.

On to TAACCGTGCTGCAAGTCGGGGA, for which the sensor-assay potency score (higher = more potent) is -0.253.

Regarding TTCATGTTGTAGATGACAGAGC, the sensor-assay potency score (higher = more potent) is -0.761.

With TAAGCTGTGCGGGTCTCTGTGC, the sensor-assay potency score (higher = more potent) was -0.546.

Consider TTGATGTTGGCTGTGCGGCGGT, for which the sensor-assay potency score (higher = more potent) was -0.481.

Sequence TAAGCAATCTTAAGTGCGCTGG returned a sensor-assay potency score (higher = more potent) of 0.0217.

Regarding TTCAATGCGGTAAGCAATCTTA, the sensor-assay potency score (higher = more potent) was -0.691.

As for TAGGTCTGAATAACCTAGGCTC, the sensor-assay potency score (higher = more potent) was -0.534.

The target in the next assay is CNGB1. The assay is described as above. The settings on record: shRNA.
Sequence TTCTTGCACACATAGTCGTTGG had a sensor-assay potency score (higher = more potent) of -0.837.

Take TTGGGTTCATCTGTGCACCCTG: the sensor-assay potency score (higher = more potent) was 0.488.

For the sequence TACATCAGGTTGGTCAGCGGGT, the sensor-assay potency score (higher = more potent) was -0.543.

Sequence TGCGGTAGTAGGTCTGTCCGGC returned a sensor-assay potency score (higher = more potent) of 0.228.

The sequence TAGGTAATCCATCAGCAGCCAG registered a sensor-assay potency score (higher = more potent) of -1.07.

Sequence TGGGCTGGTACTGACATCCTGG came in with a sensor-assay potency score (higher = more potent) of -0.698.

TTTCTCTGTCCGCTCCTTGAAG: the sensor-assay potency score (higher = more potent) is -0.823.

The sequence TTGACGTCTTGCGAGCTCTTGG returned a sensor-assay potency score (higher = more potent) of -0.581.

Consider TTGAACTTGCAGCAGAGCATGT, for which the sensor-assay potency score (higher = more potent) was -0.734.

In the case of TCGCATGTCCTTTTTGTCCGTA, the sensor-assay potency score (higher = more potent) is -0.378.

With TTCTCTTCTTCATAAGCTGGAA, the sensor-assay potency score (higher = more potent) is -0.514.

Sequence TTGTAGTTCACGTCGATGGCGA gave a sensor-assay potency score (higher = more potent) of -0.201.

TCTTTCTCCTCTTCAATCCGGG yielded a sensor-assay potency score (higher = more potent) of -0.237.

Regarding TAAGCTGGAACCACCTCTGTAC, the sensor-assay potency score (higher = more potent) was determined as 0.05.
